Screening results: PubChem BioAssay, several laboratories
An excerpt weighted towards active compounds, which were near 0.45% of everything screened.
NR5A2 inv ag: LRH-1 (NR5A2) inverse agonists, primary screen, cell-based, luminescence, HEK293T, StAR-luciferase reporter; Nuclear receptor subfamily 5 group A member 2 (Homo sapiens), O00482; inhibition, % at 3.6 µM; LRH-1 transfected, 24 h; hit rate 0.13% among 360,000;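 active = inhibition above the mean inhibition of all tested compounds plus 3 SD, cut at about 73% in these data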;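 also: 0% = DMSO wells and 100% = reporter-only cells lacking LRH-1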
SRC1 inh: SRC1 coactivator transcriptional activity inhibitors, primary screen, cell-based, luminescence. HEK293 GAL4-SRC1 luciferase reporter. inhibition, % at 3.6 µM. hit rate 0.12% among 360,000. AID 588354, 2011;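 active = inhibition above the campaign mean plus 3 SD, with each screening campaign given its own cutoff, cut at about 60% in these data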;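 also: 0% = DMSO treated cells and 100% = gossypol at 36 µM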
NCOA3 inh: SRC3 coactivator transcriptional activity inhibitors, primary screen, cell-based, luminescence | Nuclear receptor coactivator 3 (Homo sapiens), Q9Y6Q9 | HEK293 GAL4-SRC3 luciferase reporter | inhibition, % at 3.6 µM | hit rate 0.17% among 360,000;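 active = inhibition above a per-campaign cutoff, the mean of all compounds plus 3 SD, cut at about 60% in these data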;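 also: 0% = DMSO-treated cells and 100% = gossypol-treated cells at 36 µM; higher means less SRC3-driven luciferase light from the GAL4 reporter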
LGR2 antag: inhibitors of bursicon-induced LGR2 CRE-luciferase signal, primary screen, cell-based, HEK293, CRE-luciferase reporter, bursicon stimulation. inhibition, % at 9.99 µM. bursicon-stimulated, 4 h. hit rate 0.35% among 380,000. Drosophila bursicon receptor LGR2 (rickets);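 active = drop in luminescence signal, shown as inhibition above about 50% in the replicate tests, limit read from the data, passing the limit was not always enough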;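 also: agonist challenge used bursicon conditioned medium at about half maximal strength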
SRC2 inh: inhibition of GAL4-SRC2 driven luciferase reporter, primary screen, SRC2 inhibitor project, cell-based, luminescence; inhibition, % at 9 µM; HEK293 GAL4-SRC2 luciferase reporter; hit rate 0.17% among 370,000; AID 651957, 2012;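 active = inhibition above the mean inhibition of all tested compounds plus 3 SD, set per campaign, cut at about 52% in these data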;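 also: 0% = DMSO treated cells and 100% = cells given Gossypol at 36 µM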
Active calls of the source: *.

How did COC(=O)c1cc(OC)c(OC)cc1NCC(=O)Nc1ccc(C)cc1 do in these assays?
NR5A2 inv ag: 5.6; SRC1 inh: -1.3; NCOA3 inh: 9.4; LGR2 antag: 50.5*; SRC2 inh: 8.8

Results for CCCNC(=O)c1nnsc1S(=O)c1ccc(Cl)cc1 (stereo unspecified) ?
NR5A2 inv ag: -38.5; SRC1 inh: 19.1; NCOA3 inh: 30.8; LGR2 antag: 102.8*; SRC2 inh: 32.0

What do the screens show for `COc1cc(C=NO)nc(-c2ccccn2)c1`?
NR5A2 inv ag: 84.5*; SRC1 inh: 79.2*; NCOA3 inh: 86.0*; LGR2 antag: 3.7; SRC2 inh: 33.1

What do the screens show for `C[C@@H]1CCCCO[C@@H](CN(C)Cc2ccc(C(=O)Nc3ccccc3N)cc2)[C@@H](C)CN([C@H](C)CO)C(=O)c2cc(NC(=O)Cc3ccccc3)ccc2O1`?
LGR2 antag: 5.3

How did COc1ccc(/C=C2\SC(=S)N(CCCC(=O)N3CCCCC3CCO)C2=O)cc1 (stereo unspecified) do in these assays?
NR5A2 inv ag: 27.5; SRC1 inh: 24.4; NCOA3 inh: 34.2; LGR2 antag: -3.9; SRC2 inh: 76.8*

Results for O=C(CCl)Nc1cc(SCC(O)CO)cc([N+](=O)[O-])c1 (stereo unspecified) ?
NR5A2 inv ag: 86.8*; SRC1 inh: 27.6; NCOA3 inh: 70.4*; LGR2 antag: 72.7*; SRC2 inh: 68.6*

Results for COc1cc(/C=C2\CC/C(=C\c3cc(OC)c(OC)c(OC)c3)C2=O)cc(OC)c1OC ?
NR5A2 inv ag: -1.5; SRC1 inh: -8.4; NCOA3 inh: 24.9; LGR2 antag: 23.4; SRC2 inh: -7.2

What do the screens show for `Cc1nnc(SC(=O)N2c3ccccc3Sc3ccccc32)s1`?
NR5A2 inv ag: 30.9; SRC1 inh: 16.6; NCOA3 inh: 64.8*; SRC2 inh: 60.0*

Results for CO[C@@H]1CN(C)C(=O)c2ccc(NC(C)=O)cc2OC[C@@H](C)N(Cc2cccnc2)C[C@@H]1C ?
LGR2 antag: -2.9

Results for Cc1ccnc(NC(=O)c2cc3ccccc3o2)c1 ?
NR5A2 inv ag: -59.7; SRC1 inh: -42.7; NCOA3 inh: -1.6; LGR2 antag: 77.4*; SRC2 inh: 27.6

How did Cc1ccc(C(=O)COC(=O)C2CCC2)cc1 do in these assays?
NR5A2 inv ag: -2.9; SRC1 inh: -11.0; NCOA3 inh: 2.2

How did Cc1ccc(-c2cc(=O)c3cc(C)ccc3[nH]2)cc1 do in these assays?
NR5A2 inv ag: -81.5; SRC1 inh: -95.3; NCOA3 inh: -71.4; LGR2 antag: 52.6*; SRC2 inh: -35.6

Results for CCCN(C)C[C@@H]1Oc2cc(-c3cncnc3)ccc2S(=O)(=O)N([C@@H](C)CO)C[C@@H]1C ?
LGR2 antag: 10.8

How did C[C@H](CO)N1C[C@H](C)[C@@H](CN(C)C(=O)Nc2ccc3c(c2)OCO3)Oc2ccc(NC(=O)Cc3ccccc3)cc2CC1=O do in these assays?
LGR2 antag: -8.2

Results for COc1ccc2c3c(n(C)c2c1)[C@H](CO)N(C(=O)Cc1ccccn1)CC31CN(C)C1 ?
LGR2 antag: 0.5

How did O=C1/C(=C\c2ccccc2)CCC/C1=C/c1ccccc1 do in these assays?
NR5A2 inv ag: 0.9; SRC1 inh: 4.4; NCOA3 inh: 1.5; LGR2 antag: -42.9; SRC2 inh: -30.8

How did COc1ccc(-c2noc(CCC(=O)Nc3cccnc3)n2)cc1 do in these assays?
NR5A2 inv ag: -7.9; SRC1 inh: -16.1; NCOA3 inh: -32.7; LGR2 antag: -14.0; SRC2 inh: 8.3

Results for NC(Cc1ccc(Cl)cc1)c1csc(NC(=O)NCC2CCCCC2)n1 (stereo unspecified) ?
NR5A2 inv ag: -7.8; SRC1 inh: -3.8; NCOA3 inh: 12.2; LGR2 antag: 24.3; SRC2 inh: 59.5*

What do the screens show for `C[C@H]1CN([C@@H](C)CO)S(=O)(=O)c2ccc(-c3ccc(F)cc3)cc2O[C@H]1CN(C)C(=O)Nc1ccc(F)cc1`?
LGR2 antag: 9.6

What do the screens show for `Cc1ccc(/C=N/Nc2ccc3ccccc3n2)o1`?
NR5A2 inv ag: -177.6; SRC1 inh: -75.6; NCOA3 inh: -70.3; LGR2 antag: inconclusive; SRC2 inh: -25.0

What do the screens show for `CC(=NNc1ccc2ccccc2n1)c1ccccc1O`?
NR5A2 inv ag: -75.0; SRC1 inh: -30.3; NCOA3 inh: -6.2; LGR2 antag: 94.8*; SRC2 inh: -59.6

Results for O=C1/C(=C\c2ccc(Cl)c(Cl)c2)CN(C(=O)CCN2CCOCC2)C/C1=C/c1ccc(Cl)c(Cl)c1 ?
NR5A2 inv ag: 60.7; SRC1 inh: inactive; NCOA3 inh: -241.1; LGR2 antag: 90.6*; SRC2 inh: 30.2

How did CCCNC(=O)N1CC2(CCN(C(=O)CN(C)C)CC2)c2c(n(C)c3cc(OC)ccc23)[C@H]1CO do in these assays?
LGR2 antag: -9.2

Results for Cc1cc2nc(-c3ccc[nH]c3=O)[nH]c2cc1C ?
NR5A2 inv ag: -126.0; SRC1 inh: -114.1; NCOA3 inh: -134.6; LGR2 antag: 77.5*; SRC2 inh: -52.8

What do the screens show for `O=C(COC(=O)c1cc([N+](=O)[O-])ccc1Cl)NC1CCCC1`?
NR5A2 inv ag: 4.0; SRC1 inh: -7.0; NCOA3 inh: -13.8; LGR2 antag: 3.6; SRC2 inh: -0.2

How did Cc1ccc2nc(C(F)(F)F)c(C#N)c(N)c2c1 do in these assays?
NR5A2 inv ag: 24.6; SRC1 inh: 37.8; NCOA3 inh: 35.6; LGR2 antag: 65.4*; SRC2 inh: 54.0*

What do the screens show for `COc1ccccc1S(=O)(=O)Nc1ccc2c(c1)OC[C@H](C)NC[C@H](C)[C@@H](OC)CN(C)C2=O`?
LGR2 antag: 8.5

What do the screens show for `COc1ccc(S(=O)(=O)N[C@H]2C=C[C@@H](CC(=O)NCCc3ccncc3)O[C@H]2CO)cc1`?
LGR2 antag: 3.9

Results for COc1ccc2c(c1OC)CN1CCc3cc4c(cc3[C@@H]1[C@@H]2O)OCO4 ?
NR5A2 inv ag: -17.4; SRC1 inh: -14.5; NCOA3 inh: -38.1

How did Cn1c(/C=C/c2ccc(Cl)cc2Cl)c([N+](=O)[O-])c(=O)n(C)c1=O do in these assays?
NR5A2 inv ag: 5.8; SRC1 inh: 45.9; NCOA3 inh: 75.5*; LGR2 antag: 56.0*; SRC2 inh: -19.4

What do the screens show for `C=CCN(CC=C)c1ncnc2[nH]ncc12`?
NR5A2 inv ag: 29.0; SRC1 inh: 54.7; NCOA3 inh: 53.1; LGR2 antag: 1.0; SRC2 inh: 53.2*

Results for CN(C)c1ccc(-c2nc3ccccc3c(=O)[nH]2)cc1 ?
NR5A2 inv ag: -98.2; SRC1 inh: -47.7; NCOA3 inh: -20.0; LGR2 antag: 66.1*; SRC2 inh: -18.9
